About 7,900 targets were measured; listed, in parts, are those with a hit and a random draw of the rest. About 0.6% of all pairs of compound and target were hits. Unmarked numbers belong to inactive results.
Experiments:
Assay in all cases: log2 fold change, soluble protein after heating vs DMSO (PISA); higher = thermal stabilisation; K562 cells, 10 uM, 30 min; active = over 0.2 and 3.5 SD of the protein, either way, in both replicates (recomputed)
[1] = compound: CC1=C(C=C(C=C1)NC(=O)C2=CC(=CC=C2)C(C)(C)C#N)NC3=CC4=C(C=C3)N=CN(C4=O)C
In short: (§1)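 Soluble protein was defined as the supernatant after 21,000xg for 90 min. It came from K562 cells at 2×10^6 cells/mL given 10 μM compound for 30 min, heated in aliquots for 3 min across 48°C-58°C, pooled, and extracted in PBS with 0.5% NP-40 at 4°C, and was quantified by TMTpro 16plex LC-MS/MS with equalised channel sums. Thermal stability against control samples, from duplicates, is reported as log2 fold change.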

[2] = compound: CC1=C(C=C(C=C1)NC(=O)C2=CC(=CC=C2)N(C)C)NC(=O)C3=CC=C(C=C3)O
In short: as §1

[3] = compound: CC1=CC=C(C=C1)SC2=C3C=C(SC3=CN=C2)C(=O)N
In short: as §1

[4] = compound: CC1=NC(=CC=C1)C2=C(N=C(N2)C(C)(C)C)C3=CC4=NC=CN=C4C=C3
In short: as §1

Nexturastat A = compound: CCCCN(Cc1ccc(C(=O)NO)cc1)C(=O)Nc1ccccc1 [Nexturastat A]
In short: as §1

vemurafenib = compound: CCCS(=O)(=O)Nc1ccc(F)c(C(=O)c2c[nH]c3ncc(-c4ccc(Cl)cc4)cc23)c1F [vemurafenib]
In short: as §1

[5] = compound: CCCS(=O)(=O)Nc1ccc(F)c(C(=O)c2c[nH]c3ncc(Cl)cc23)c1F
In short: as §1

[6] = compound: CCCc1cc(C)[nH]c(=O)c1CNC(=O)c1cc(-c2ccnc(N3CCN(C)CC3)c2)cc2c1cnn2C(C)C
In short: as §1

givinostat = compound: CCN(CC)Cc1ccc2cc(COC(=O)Nc3ccc(C(=O)NO)cc3)ccc2c1 [givinostat]
In short: as §1

barasertib = compound: CCN(CCCOc1ccc2c(Nc3cc(CC(=O)Nc4cccc(F)c4)[nH]n3)ncnc2c1)CCOP(=O)(O)O [barasertib]
In short: as §1

[7] = compound: CC[C@@H]1C(=O)N(C)c2cnc(Nc3ccc(C(=O)NC4CCN(C)CC4)cc3OC)nc2N1C1CCCC1
In short: as §1

volasertib = compound: CC[C@@H]1C(=O)N(C)c2cnc(Nc3ccc(C(=O)N[C@H]4CC[C@H](N5CCN(CC6CC6)CC5)CC4)cc3OC)nc2N1C(C)C [volasertib]
In short: as §1

[8] = compound: CC[C@H](C)N1C=C(C2=C(C=C(C=C21)C3=CN=C(C=C3)N4CCNCC4)C(=O)NCC5=C(C=C(NC5=O)C)C)C
In short: as §1

epoxomicin = compound: CC[C@H](C)[C@@H](C(=O)N[C@@H]([C@@H](C)O)C(=O)N[C@@H](CC(C)C)C(=O)[C@]1(CO1)C)NC(=O)[C@H]([C@@H](C)CC)N(C)C(=O)C [epoxomicin]
In short: as §1

[9] = compound: CCn1c(C(=O)N(C2CC2)C2CC2)cc2c3c(ncn3C)c(Nc3cc(C)n(C)n3)nc21
In short: as §1

[10] = compound: CCn1cc(-c2ccnc3[nH]c(-c4cccc(CN(C)C)c4)cc23)c(-c2ccc(NC(=O)N(C)C)cc2)n1
In short: as §1

[11] = compound: CN(C)CC(=O)Nc1ccc2[nH]c(=O)c3ccccc3c2c1
In short: as §1

rosiglitazone = compound: CN(CCOC1=CC=C(C=C1)C[C@H]2C(=O)NC(=O)S2)C3=CC=CC=N3 (racemic) [rosiglitazone]
In short: as §1

[12] = compound: CN1C2=C(C3=C1C(=O)N(N=C3)CC4=CC(=CC=C4)N)SC(=C2)S(=O)C
In short: as §1

[13] = compound: CN1CCC(CNc2ccc3ncc(-c4cccc(OC(F)(F)F)c4)n3n2)CC1
In short: as §1

UniProt Q9UHQ4, sequence (Q9UHQ4 whole entry, looked up): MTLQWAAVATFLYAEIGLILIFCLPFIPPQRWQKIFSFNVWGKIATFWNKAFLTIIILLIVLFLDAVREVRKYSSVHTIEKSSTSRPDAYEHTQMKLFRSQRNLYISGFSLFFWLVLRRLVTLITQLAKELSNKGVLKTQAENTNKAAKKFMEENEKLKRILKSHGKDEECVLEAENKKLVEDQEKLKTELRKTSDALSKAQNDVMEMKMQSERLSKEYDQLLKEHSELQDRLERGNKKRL
UniProt O00468, sequence (O00468 whole entry, looked up): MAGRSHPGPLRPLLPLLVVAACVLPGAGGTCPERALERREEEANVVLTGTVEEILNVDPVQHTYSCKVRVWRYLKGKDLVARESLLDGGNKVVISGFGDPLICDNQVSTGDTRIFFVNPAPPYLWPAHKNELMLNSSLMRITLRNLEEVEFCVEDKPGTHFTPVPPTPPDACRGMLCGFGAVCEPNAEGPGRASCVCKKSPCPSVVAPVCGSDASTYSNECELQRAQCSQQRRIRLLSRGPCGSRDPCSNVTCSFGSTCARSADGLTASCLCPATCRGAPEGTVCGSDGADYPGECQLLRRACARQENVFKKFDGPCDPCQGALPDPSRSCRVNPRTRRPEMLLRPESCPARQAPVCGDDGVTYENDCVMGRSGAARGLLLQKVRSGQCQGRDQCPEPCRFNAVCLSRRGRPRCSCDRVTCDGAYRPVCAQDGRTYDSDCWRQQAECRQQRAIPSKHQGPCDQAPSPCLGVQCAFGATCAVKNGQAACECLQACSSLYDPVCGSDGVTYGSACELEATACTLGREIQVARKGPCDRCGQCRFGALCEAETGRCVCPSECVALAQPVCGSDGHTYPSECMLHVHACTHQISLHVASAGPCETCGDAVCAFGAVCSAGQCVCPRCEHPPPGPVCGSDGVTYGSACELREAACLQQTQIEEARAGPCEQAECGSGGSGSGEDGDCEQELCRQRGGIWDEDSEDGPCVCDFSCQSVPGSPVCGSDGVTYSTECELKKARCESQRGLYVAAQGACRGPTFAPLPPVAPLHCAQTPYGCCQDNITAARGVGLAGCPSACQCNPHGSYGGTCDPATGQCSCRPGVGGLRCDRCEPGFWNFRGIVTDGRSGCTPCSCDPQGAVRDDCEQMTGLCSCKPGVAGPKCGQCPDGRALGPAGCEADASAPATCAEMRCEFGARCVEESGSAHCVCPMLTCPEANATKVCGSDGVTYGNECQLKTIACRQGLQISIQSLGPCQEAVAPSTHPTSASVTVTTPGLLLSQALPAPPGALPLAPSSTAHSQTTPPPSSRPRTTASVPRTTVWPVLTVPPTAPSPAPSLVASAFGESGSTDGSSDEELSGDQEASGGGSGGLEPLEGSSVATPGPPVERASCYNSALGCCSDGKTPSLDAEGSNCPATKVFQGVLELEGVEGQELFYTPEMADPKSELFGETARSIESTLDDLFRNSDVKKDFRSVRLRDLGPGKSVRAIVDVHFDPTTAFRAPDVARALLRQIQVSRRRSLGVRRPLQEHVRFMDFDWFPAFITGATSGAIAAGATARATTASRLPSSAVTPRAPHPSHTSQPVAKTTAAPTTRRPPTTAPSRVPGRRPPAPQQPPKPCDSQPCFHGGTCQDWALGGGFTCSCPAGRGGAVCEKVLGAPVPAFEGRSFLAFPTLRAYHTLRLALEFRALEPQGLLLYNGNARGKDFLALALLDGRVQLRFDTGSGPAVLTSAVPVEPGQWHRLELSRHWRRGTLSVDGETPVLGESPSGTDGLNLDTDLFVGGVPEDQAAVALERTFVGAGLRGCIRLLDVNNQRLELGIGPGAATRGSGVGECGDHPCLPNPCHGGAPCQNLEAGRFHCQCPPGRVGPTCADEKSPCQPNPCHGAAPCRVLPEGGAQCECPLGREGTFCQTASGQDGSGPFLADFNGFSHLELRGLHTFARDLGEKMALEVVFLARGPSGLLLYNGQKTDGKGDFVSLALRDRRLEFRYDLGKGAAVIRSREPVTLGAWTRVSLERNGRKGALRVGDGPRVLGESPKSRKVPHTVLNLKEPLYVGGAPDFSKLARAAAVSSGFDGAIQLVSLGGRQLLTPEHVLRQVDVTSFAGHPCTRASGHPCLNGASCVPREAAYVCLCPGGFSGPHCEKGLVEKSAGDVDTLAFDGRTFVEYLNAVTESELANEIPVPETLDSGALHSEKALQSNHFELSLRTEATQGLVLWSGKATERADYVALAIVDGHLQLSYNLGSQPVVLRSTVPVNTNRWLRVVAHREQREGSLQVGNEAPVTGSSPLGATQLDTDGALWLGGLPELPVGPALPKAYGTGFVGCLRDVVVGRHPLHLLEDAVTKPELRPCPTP
UniProt Q5T9A4, sequence (Q5T9A4 whole entry, looked up): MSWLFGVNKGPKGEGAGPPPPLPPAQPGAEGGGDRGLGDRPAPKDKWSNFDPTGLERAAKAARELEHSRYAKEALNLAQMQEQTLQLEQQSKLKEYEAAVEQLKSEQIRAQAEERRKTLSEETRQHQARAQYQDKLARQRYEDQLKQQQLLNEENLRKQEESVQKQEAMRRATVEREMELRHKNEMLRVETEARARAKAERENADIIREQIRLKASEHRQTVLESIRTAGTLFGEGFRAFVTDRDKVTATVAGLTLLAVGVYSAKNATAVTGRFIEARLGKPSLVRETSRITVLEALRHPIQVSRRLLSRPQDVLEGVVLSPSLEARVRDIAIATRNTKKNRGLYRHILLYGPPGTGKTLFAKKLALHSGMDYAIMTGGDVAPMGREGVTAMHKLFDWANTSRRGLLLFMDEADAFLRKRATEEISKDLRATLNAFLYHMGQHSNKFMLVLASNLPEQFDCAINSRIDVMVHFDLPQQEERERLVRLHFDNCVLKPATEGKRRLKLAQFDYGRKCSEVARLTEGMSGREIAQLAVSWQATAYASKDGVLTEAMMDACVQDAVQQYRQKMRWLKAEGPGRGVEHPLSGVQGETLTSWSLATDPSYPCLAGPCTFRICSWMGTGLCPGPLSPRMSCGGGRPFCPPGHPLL
UniProt Q7L1Q6, sequence (Q7L1Q6 whole entry, looked up): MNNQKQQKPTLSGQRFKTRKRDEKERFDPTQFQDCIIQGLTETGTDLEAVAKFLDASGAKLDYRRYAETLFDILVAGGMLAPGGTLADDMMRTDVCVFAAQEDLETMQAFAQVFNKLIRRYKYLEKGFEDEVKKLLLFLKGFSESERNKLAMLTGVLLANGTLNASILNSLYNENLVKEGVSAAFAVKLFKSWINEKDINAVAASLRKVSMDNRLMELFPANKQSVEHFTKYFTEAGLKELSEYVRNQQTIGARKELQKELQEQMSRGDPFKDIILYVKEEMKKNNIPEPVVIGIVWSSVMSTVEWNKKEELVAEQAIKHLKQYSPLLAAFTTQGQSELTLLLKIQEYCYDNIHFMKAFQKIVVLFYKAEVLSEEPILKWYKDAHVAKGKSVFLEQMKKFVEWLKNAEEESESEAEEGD
UniProt P53367, sequence (P53367 whole entry, looked up): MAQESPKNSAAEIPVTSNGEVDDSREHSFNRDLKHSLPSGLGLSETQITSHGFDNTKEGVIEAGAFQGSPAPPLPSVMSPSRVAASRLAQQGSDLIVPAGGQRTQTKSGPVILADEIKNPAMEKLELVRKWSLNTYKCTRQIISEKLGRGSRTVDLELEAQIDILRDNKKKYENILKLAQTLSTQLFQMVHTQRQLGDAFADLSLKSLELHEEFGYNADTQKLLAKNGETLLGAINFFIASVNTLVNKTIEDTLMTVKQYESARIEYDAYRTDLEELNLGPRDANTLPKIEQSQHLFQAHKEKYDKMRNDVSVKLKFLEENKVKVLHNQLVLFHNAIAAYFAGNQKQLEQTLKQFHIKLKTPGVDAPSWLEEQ
UniProt Q2TAA5, sequence (Q2TAA5 whole entry, looked up): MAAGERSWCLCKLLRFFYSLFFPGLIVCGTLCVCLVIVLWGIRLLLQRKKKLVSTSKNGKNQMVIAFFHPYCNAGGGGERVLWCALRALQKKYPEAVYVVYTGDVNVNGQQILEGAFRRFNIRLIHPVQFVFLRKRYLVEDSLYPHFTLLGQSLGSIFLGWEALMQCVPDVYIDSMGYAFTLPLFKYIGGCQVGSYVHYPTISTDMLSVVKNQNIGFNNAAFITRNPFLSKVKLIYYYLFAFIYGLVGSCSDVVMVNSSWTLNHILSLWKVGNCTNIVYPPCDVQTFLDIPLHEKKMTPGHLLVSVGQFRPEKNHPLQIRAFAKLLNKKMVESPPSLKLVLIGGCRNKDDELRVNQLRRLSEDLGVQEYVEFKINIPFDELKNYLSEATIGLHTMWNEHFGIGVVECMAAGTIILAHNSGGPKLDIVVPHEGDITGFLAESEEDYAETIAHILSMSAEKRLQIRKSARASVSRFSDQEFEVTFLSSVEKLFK
UniProt Q9P287, sequence (Q9P287 whole entry, looked up): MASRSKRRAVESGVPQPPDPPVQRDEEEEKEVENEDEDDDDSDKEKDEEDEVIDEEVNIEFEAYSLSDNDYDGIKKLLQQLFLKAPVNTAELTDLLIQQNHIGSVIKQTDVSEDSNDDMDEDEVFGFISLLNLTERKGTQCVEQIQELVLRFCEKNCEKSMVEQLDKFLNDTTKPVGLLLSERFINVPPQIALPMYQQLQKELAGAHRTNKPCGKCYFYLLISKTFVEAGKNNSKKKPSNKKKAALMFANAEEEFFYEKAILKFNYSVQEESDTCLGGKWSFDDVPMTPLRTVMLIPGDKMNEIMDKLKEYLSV
UniProt Q96GS6, sequence (Q96GS6 whole entry, looked up): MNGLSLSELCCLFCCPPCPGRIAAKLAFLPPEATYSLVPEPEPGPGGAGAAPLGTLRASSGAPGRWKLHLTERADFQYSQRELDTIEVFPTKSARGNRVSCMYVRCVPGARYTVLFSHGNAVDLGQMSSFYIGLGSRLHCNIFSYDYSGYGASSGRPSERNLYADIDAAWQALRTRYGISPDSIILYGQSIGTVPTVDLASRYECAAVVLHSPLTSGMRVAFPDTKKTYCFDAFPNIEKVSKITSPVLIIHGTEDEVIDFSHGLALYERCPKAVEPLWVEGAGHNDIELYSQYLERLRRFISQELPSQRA
UniProt P56211, sequence (P56211 whole entry, looked up): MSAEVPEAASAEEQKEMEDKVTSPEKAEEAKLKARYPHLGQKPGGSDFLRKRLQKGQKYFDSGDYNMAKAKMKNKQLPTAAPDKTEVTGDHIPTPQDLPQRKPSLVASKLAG

Target	log2 fold change [1]	log2 fold change [2]	log2 fold change [3]	log2 fold change [4]	log2 fold change (Nexturastat A)	log2 fold change (vemurafenib)	log2 fold change [5]	log2 fold change [6]	log2 fold change (givinostat)	log2 fold change (barasertib)	log2 fold change [7]	log2 fold change (volasertib)	log2 fold change [8]	log2 fold change (epoxomicin)	log2 fold change [9]	log2 fold change [10]	log2 fold change [11]	log2 fold change (rosiglitazone)	log2 fold change [12]	log2 fold change [13]
BZW1 isoform 3 (UniProt Q7L1Q6)	0.064	-0.014	0.036	0.038	0.016	0.107	0.126	0.105	0.084	0.06	-0.273	-0.82 (active)	0.114	0.019	-0.128	-0.041	0.104	0.063	0.068	-0.33
ALG11 (UniProt Q2TAA5)	0.006	-0.018	-0.041	0.013	-0.004	0.053	0.019	-0.04	0	0.043	-0.034	-0.17	0.126	0.038	-0.075	0.006	0.018	0.021	-0.109	0.042
ATR (UniProt Q13535)	-0.012	-0.022	0.013	-0.126	0.005	0.035	-0.001	0.015	0.039	0.037	-0.063	-0.197	-0.02	0.048	-0.071	-0.041	0.052	0.049	-0.017	0
BCCIP isoform 2 (UniProt Q9P287)	0.042	-0.055	-0.015	0.022	-0.065	0.008	-0.003	-0.099	-0.066	0.026	-0.037	-0.038	0.044	0.019	0.023	0.022	0.026	0.021	-0.042	-0.028
AGO1 (UniProt Q9UL18)	-0.213	-0.021	-0.025	0.193	0.084	-0.023	-0.006	-0.111	0.071	-0.064	0.215	0.124	-0.1	-0.148	-0.029	0.032	0.098	0.042	0.14	-0.151
BAIAP2 (UniProt Q9UQB8)	-0.019	0.01	0.007	-0.012	0.041	0.021	0.068	0.048	0.029	0.048	-0.045	-0.089	0.082	0.14	-0.011	-0.05	-0.019	0.038	-0.015	-0.142
ARFRP1 (UniProt Q13795)	0.138	0.003	0.082	0.069	-0.048	0.033	0	0.046	0.012	-0.015	-0.038	-0.05	0.048	0.037	0.026	-0.23	0.012	-0.021	-0.021	0.071
ATP2A3 isoform 2 (UniProt Q93084)	-0.024	-0.001	-0.013	0.004	0	-0.004	0.032	0.042	-0.01	0.011	-0.142	-0.208	0.046	0.06	0.014	-0.047	-0.028	0.009	-0.016	0.028
BCAP29 isoform 2 (UniProt Q9UHQ4)	-0.078	0.006	0.015	0.01	-0.032	-0.033	-0.036	-0.116	-0.075	0.025	0.022	0.085	-0.072	-0.096	0.082	-0.011	-0.008	0.045	-0.044	0.05
AGRN (UniProt O00468)	-0.089	-0.294	-0.031	0.014	-0.051	-0.025	-0.072	0.024	-0.011	0.011	0.042	-0.001	0.005	0.065	-0.018	0.053	0.016	-0.012	0.062	-0.02
ATP13A3 (UniProt Q9H7F0)	0.027	0.031	-0.068	0.012	-0.042	-0.014	-0.02	-0.076	0.025	-0.001	-0.085	0.077	0.016	0	-0.014	-0.022	-0.012	0.128	-0.011	-0.401 (active)
ARPP19 (UniProt P56211)	-0.012	0.199	0.057	0.125	-0.04	0.041	0.043	-0.106	-0.003	-0.012	0.013	0.016	-0.01	0.041	0.029	-0.052	0.032	0.001	0.069	-0.041
ARFIP1 (UniProt P53367)	-0.031	0.042	0.022	-0.006	-0.081	-0.026	0.084	0.045	0.058	0.046	-0.008	-0.184	0.113	-0.003	-0.101	0.083	-0.011	0.856	-0.053	-0.421
ARL2BP (UniProt Q9Y2Y0)	0.154	-0.033	0.012	0.281	0.043	-0.031	0.071	0.102	-0.041	0.079	-0.222	-0.682 (active)	0.023	-0.008	-0.022	-0.048	0.032	0.019	-0.062	-0.183
ATAD3B (UniProt Q5T9A4)	-0.07	-0.022	0.003	-0.009	0.236	-0.024	0.042	0.058	0.05	-0.019	-0.076	-0.167	0.093	-0.045	-0.018	0.112	-0.026	0.005	0.167	-0.339 (active)
ABHD17A isoform 2 (UniProt Q96GS6)	-0.004	-0.031	0.035	-0.068	0.034	-0.039	-0.032	-0.021	-0.313	0.016	-0.072	-0.172	-0.084	-0.057	-0.058	-0.17	-0.067	0.009	-0.015	-0.377 (active)

From the supplement of paper PMC10849652
